“And” between values parts separate entries of the source, which are not always exact repeats. Equal values may be shown once. Records with an inconclusive call do not appear. The source made the active and inactive calls. Unless noted, the call rests on the fitted dose curve; in most records, active means well fitted curve in the direction sought with a large enough effect; inconclusive means small, poorly fitted or top-dose-only effect, or another doubt; inactive means no such curve, though single readings can be large; an effect the other way counts as inactive or inconclusive.
Tests used:
[1] = target: Voltage-gated inwardly rectifying potassium channel KCNH2 (Homo sapiens) (UniProt Q12809); experiment: qHTS Assay for Small Molecule Inhibitors of the Human hERG Channel Activity (AID 588834);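 further: top concentration of the series differs between compounds; on the % scale 0 is the no-effect control and ±100 the full control effect; lower thallium flux fluorescence means stronger hERG block; nearly all actives have a fitted effect of over 50% in size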
Outline: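 Thallium-flux (FluxOR) read-out on FDSS: fluorescence read 10 s before and 2 min after stimulation buffer. hERG-BacMam-transduced U2OS cells, compound exposure about 10 min. AC50 by standard Hill equation.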

[2] = target: Luciferin 4-monooxygenase (Photinus pyralis) (UniProt P08659); experiment: Biochemical firefly luciferase enzyme assay for NPC (AID 624030);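 further: purified P. pyralis luciferase at 10 nM with luciferin and ATP substrate; series mostly up to about 59 µM; 0% = DMSO and -100% = full luciferase inhibition by PTC124 control; nearly all actives have a fitted effect of over 70% in size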
Outline: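 Counter-screen for direct inhibition of the luciferase enzyme by approved-drug library compounds, run at 10 nM enzyme in 50 mM Tris acetate (final). Luminescence was read within 5 min of enzyme-buffer addition and normalized to PTC124 versus DMSO (0%).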

[3] = target: Peroxisome proliferator-activated receptor gamma (Homo sapiens) (UniProt P37231); experiment: qHTS assay for small molecule antagonists of peroxisome proliferator-activated receptor gamma signaling (AID 588537; active means well fitted inhibition curve with a large enough effect in the signal ratio, with a control signal flat, not every such curve was filed as active; the % refers to the signal ratio;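 further: reporter cells co-stimulated with 50 nM rosiglitazone agonist during compound treatment; % of control where 0% means no effect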)
Outline: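 Compounds are tested as concentration series for inhibition of rosiglitazone-driven (50 nM) reporter expression in GeneBLAzer PPAR-gamma-UAS-bla HEK293 cells. After 16 h at 37 C, CCF4 substrate is added for 2 h at room temperature and blue/green fluorescence is measured.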

[4] = target: Thyroid hormone receptor beta (Homo sapiens) (UniProt P10828); experiment: qHTS assay for small molecule agonists of thyroid hormone receptor beta signaling (AID 588545; calls by dose curve; further: potency means the concentration at half of the fitted maximal effect)
Outline: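 Cells (2500/well) were seeded, incubated 4 hrs at 37 C, dosed with a compound series, incubated 18 hrs, loaded with CCF4 dye for 2 hrs at RT, then read for fluorescence. Data were scaled between DMSO (0%) and 10 nM T3 (100%).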

[5] = S16 Schwann cell viability assay (CellTiter-Glo assay) (AID 624031);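 further: cellular ATP luminescence as a viability measure; series mostly up to about 58 µM; plate controls were DMSO-treated cells for no effect and cell-free wells for full effect; nearly all actives have a fitted effect of over 70% in size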
Outline: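 CellTiter-Glo ATP luminescence counter-screen in untransfected S16 rat Schwann cells, 24h compound exposure at 37 degree Celsius after overnight seeding (500-750 cells/well); response scaled between cell-free wells and DMSO (0% activity), curves classed by r2 and magnitude.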

[6] = S16 Schwann cell PMP22 intronic element firefly luciferase assay (AID 624032); further: nearly all actives have a fitted effect of over 30% in size; further: potency means the concentration at half of the fitted maximal effect
Outline: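 Rat S16 Schwann cells stably carrying a PMP22 intronic element-driven Fluc reporter were seeded overnight, then exposed to compounds for 24 h at 37 °C. Luminescence was normalized to PTC124 (positive control) and DMSO (0% activity).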

[7] = target: Glucocorticoid receptor (Homo sapiens) (UniProt P04150); experiment: qHTS assay for small molecule agonists of glucocorticoid receptor signaling (AID 588532; active means well fitted curve in the direction sought with a large enough effect in the signal ratio, with a control signal flat; the % refers to the signal ratio; further: potency means the concentration at half of the fitted maximal effect;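 on activation: 100% = dexamethasone at 0.1 µM and 0% = DMSO only wells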); conditions: HeLa MMTV-bla, beta-lactamase ratio, agonist, 18 h; activation: stronger effect = higher value, percent of dexamethasone control, DMSO zero
Outline: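 MMTV-bla HeLa, beta-lactamase reporter; medium with 1% charcoal/dextran-stripped FBS; cpds up to 92 uM, 18 h, 37 C; CCF4 readout 460/530 nm; Hill fit → EC50, efficacy vs 0.1 uM dexamethasone = 100%.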

[8] = target: Glucocorticoid receptor (Homo sapiens) (UniProt P04150); experiment: qHTS assay for small molecule antagonists of glucocorticoid receptor signaling (AID 588533; active means well fitted inhibition curve with a large enough effect in the signal ratio, with a control signal flat, not every such curve was filed as active; the % refers to the signal ratio;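 further: cells stimulated with 2 nM dexamethasone as agonist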; further: potency means the concentration at half of the fitted maximal effect)
Outline: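 Antagonist-mode qHTS: compound titrations added to GRE-bla HeLa cells, then dexamethasone 2 nM final; 18 h, 37 C. CCF4 FRET fluorescence normalized to dexamethasone and DMSO; IC50 from Hill fit.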

[9] = qHTS assay for small molecule antagonists of peroxisome proliferator-activated receptor delta signaling (AID 588535; active means well fitted inhibition curve with a large enough effect in the signal ratio, with a control signal flat, not every such curve was filed as active; the % refers to the signal ratio;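 on max response: cells co-treated with a PPAR-delta agonist as stimulator during compound exposure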); conditions: HEK293T PPARd-UAS-bla, beta-lactamase FRET ratio, 18 h; 460 nm channel
Outline: (§1)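 Inhibition of PPAR-delta response element-driven beta-lactamase expression is measured in HEK293T cells exposed to a compound titration series for 18 hrs at 37 C. Half-maximal inhibition comes from Hill equation fitting.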

[10] = target: Peroxisome proliferator-activated receptor delta (Homo sapiens) (UniProt Q03181); experiment: as above
Outline: as §1

[11] = target: Peroxisome proliferator-activated receptor gamma (Homo sapiens) (UniProt P37231); experiment: qHTS assay for small molecule agonists of peroxisome proliferator-activated receptor gamma signaling (AID 588536; active means well fitted curve in the direction sought with a large enough effect in the signal ratio, with a control signal flat, not every such curve was filed as active; the % refers to the signal ratio;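 further: 0% = DMSO basal wells and 100% = rosiglitazone at 2 µM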)
Outline: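 This is an agonist-mode beta-lactamase reporter assay in HEK293 PPAR-gamma-UAS-bla cells with 1% charcoal/dextran FBS. Compound titrations ran 16 h at 37 C before CCF4 detection. EC50 and efficacy are Hill fits scaled to 2 uM rosiglitazone (100%) and DMSO basal.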

[12] = target: Vitamin D3 receptor (Homo sapiens) (UniProt P11473); experiment: qHTS assay for small molecule antagonists of vitamin D receptor signaling (AID 588541; calls by dose curve;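 further: receptor activated by calcitriol during compound treatment; series mostly up to about 77 µM; on the % scale 0 is the no-effect control and ±100 the full control effect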)
Outline: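 VDR-UAS-bla HEK293T cells (2000/well, 2% charcoal-stripped FBS) were treated with titrated compounds plus 1-alpha,25-dihydroxyvitamin D3 (50 nM or 3 nM final) for 16 h at 37 C. CCF4 beta-lactamase fluorescence was read; Hill fits gave IC50.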

[13] = qHTS assay for small molecule agonists of retinoid X receptor alpha signaling (AID 588544; calls by dose curve;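 on activation: 0% = DMSO basal wells and 100% = reference agonist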); conditions: HEK293T RXRa-UAS-bla, beta-lactamase reporter, 18 h; 530 nm emission
[14] = target: Retinoic acid receptor RXR-alpha (Homo sapiens) (UniProt P19793); experiment: as above
[15] = qHTS assay for small molecule antagonists of retinoid X receptor alpha signaling (AID 588546; active means well fitted inhibition curve with a large enough effect in the signal ratio, with a control signal flat, not every such curve was filed as active; the % refers to the signal ratio;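 further: cells stimulated with 9-cis-retinoic acid as agonist; on the % scale 0 is the no-effect control and ±100 the full control effect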); conditions: HEK293T RXRa-UAS-bla, beta-lactamase ratio, antagonist mode; measured here: W530 green channel, cytotoxicity proxy
Outline: (§2)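 Beta-lactamase reporter inhibition, read as CCF4 fluorescence ratio (ex 405, em 460/530 nm) after 2 h at RT. HEK293T UAS-bla cells, 2500/well, were stimulated with 9-cis-RA at 500 or 100 nM final alongside test compound for 18 h at 37 C.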

[16] = target: Retinoic acid receptor RXR-alpha (Homo sapiens) (UniProt P19793); experiment: as above; conditions: HEK293T RXRa-UAS-bla, beta-lactamase ratio, antagonist mode
Outline: as §2

[17] = target: Thyroid hormone receptor beta (Homo sapiens) (UniProt P10828); experiment: qHTS assay for small molecule antagonists of thyroid hormone receptor beta signaling (AID 588547; active means well fitted inhibition curve with a large enough effect in the signal ratio, with a control signal flat, not every such curve was filed as active; the % refers to the signal ratio;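 further: cells stimulated with 0.4 nM T3 agonist during compound exposure; series mostly up to about 77 µM; on the % scale 0 is the no-effect control and ±100 the full control effect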); conditions: TR-UAS-bla HEK293, beta-lactamase ratio, antagonist mode, 18 h
Outline: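 TR-UAS-bla GripTite HEK293 cells in 2% charcoal/dextran FBS medium were preincubated 4 h at 37 C, given compound (0.59 nM to 92 uM) plus 0.4 nM T3 (final) for 18 h, then CCF4 for 2 h at RT; Hill fit gave IC50.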

[18] = S16 Schwann cell PMP22 intronic element beta-lactamase assay (AID 624044; calls by dose curve; further: nearly all actives have a fitted effect of over 15% in size; further: potency means the concentration at half of the fitted maximal effect)
Outline: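 Beta-lactamase reporter under a PMP22 intronic regulatory element in stable S16 rat Schwann cells; 24 h compound exposure. 460 nm blue signal normalized between DMSO (0%) and potassium clavulanate, with 535 nm FRET tracking viability; curves classed by r2 and response.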

[19] = target: Bile acid receptor (Homo sapiens) (UniProt Q96RI1); experiment: qHTS assay for small molecule antagonists of farnesoid X receptor signaling (AID 588526; calls by dose curve; further: on the % scale 0 is the no-effect control and ±100 the full control effect)
Outline: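 Concentration-response titrations were fitted to the Hill equation for half-maximal inhibition and maximal response, with data normalised to 50 uM chenodeoxycholic acid and DMSO control wells. Cells: FXR-UAS-bla HEK293T, dialyzed FBS.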

Sequence of Peroxisome proliferator-activated receptor delta (Homo sapiens) (Q03181 whole entry, looked up): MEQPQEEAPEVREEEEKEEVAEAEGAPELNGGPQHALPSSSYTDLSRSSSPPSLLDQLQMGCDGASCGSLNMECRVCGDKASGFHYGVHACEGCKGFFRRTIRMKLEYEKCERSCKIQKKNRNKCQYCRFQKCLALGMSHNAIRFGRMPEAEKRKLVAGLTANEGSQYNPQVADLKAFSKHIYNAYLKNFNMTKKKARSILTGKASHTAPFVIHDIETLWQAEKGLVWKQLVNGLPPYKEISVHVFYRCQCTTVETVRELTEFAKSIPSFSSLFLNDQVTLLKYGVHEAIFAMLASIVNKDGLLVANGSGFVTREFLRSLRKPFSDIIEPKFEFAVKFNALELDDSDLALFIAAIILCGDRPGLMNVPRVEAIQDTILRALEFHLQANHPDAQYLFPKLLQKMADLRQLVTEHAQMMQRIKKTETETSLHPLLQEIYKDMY
Sequence of Luciferin 4-monooxygenase (Photinus pyralis) (P08659 whole entry, looked up): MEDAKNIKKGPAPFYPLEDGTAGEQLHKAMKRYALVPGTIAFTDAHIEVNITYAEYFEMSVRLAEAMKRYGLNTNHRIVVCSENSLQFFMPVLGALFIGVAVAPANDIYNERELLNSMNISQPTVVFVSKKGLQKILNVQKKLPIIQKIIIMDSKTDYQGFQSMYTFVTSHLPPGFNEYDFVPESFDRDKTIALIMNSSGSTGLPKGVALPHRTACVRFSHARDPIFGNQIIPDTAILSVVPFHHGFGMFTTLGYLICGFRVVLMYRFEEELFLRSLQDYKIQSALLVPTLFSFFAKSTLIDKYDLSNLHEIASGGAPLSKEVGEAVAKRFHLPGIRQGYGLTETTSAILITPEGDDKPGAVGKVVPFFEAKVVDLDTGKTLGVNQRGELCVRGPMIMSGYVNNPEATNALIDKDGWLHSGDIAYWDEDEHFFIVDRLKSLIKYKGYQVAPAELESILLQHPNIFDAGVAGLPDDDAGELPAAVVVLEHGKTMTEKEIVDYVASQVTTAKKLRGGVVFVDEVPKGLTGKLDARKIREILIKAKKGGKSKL
Sequence of Retinoic acid receptor RXR-alpha (Homo sapiens) (P19793 whole entry, looked up): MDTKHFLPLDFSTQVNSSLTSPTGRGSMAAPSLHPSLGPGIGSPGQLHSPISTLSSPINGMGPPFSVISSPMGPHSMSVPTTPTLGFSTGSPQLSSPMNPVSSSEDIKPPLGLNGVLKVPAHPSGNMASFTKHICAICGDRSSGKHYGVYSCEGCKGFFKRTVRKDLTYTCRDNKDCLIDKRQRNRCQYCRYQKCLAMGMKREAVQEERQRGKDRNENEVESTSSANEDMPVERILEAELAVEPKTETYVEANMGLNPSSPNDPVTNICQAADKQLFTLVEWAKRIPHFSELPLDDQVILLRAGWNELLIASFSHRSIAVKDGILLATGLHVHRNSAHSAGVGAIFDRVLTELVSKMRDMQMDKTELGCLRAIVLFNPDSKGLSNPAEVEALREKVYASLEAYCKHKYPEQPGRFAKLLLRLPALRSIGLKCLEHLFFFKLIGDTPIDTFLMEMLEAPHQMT
Sequence of Peroxisome proliferator-activated receptor gamma (Homo sapiens) (P37231 whole entry, looked up): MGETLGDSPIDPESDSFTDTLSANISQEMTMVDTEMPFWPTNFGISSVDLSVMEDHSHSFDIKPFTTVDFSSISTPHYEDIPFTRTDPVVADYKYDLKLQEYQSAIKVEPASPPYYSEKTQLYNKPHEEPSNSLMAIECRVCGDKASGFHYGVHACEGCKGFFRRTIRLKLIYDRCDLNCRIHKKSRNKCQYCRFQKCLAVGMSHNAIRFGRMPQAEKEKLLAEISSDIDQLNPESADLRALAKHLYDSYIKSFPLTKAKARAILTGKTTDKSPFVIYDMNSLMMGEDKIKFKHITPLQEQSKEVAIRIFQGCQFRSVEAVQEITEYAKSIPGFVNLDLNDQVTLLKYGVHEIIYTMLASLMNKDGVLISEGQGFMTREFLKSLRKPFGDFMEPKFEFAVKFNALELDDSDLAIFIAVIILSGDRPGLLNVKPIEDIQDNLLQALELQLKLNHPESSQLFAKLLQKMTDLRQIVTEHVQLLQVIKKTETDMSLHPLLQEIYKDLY
Sequence of Glucocorticoid receptor (Homo sapiens) (P04150 whole entry, looked up): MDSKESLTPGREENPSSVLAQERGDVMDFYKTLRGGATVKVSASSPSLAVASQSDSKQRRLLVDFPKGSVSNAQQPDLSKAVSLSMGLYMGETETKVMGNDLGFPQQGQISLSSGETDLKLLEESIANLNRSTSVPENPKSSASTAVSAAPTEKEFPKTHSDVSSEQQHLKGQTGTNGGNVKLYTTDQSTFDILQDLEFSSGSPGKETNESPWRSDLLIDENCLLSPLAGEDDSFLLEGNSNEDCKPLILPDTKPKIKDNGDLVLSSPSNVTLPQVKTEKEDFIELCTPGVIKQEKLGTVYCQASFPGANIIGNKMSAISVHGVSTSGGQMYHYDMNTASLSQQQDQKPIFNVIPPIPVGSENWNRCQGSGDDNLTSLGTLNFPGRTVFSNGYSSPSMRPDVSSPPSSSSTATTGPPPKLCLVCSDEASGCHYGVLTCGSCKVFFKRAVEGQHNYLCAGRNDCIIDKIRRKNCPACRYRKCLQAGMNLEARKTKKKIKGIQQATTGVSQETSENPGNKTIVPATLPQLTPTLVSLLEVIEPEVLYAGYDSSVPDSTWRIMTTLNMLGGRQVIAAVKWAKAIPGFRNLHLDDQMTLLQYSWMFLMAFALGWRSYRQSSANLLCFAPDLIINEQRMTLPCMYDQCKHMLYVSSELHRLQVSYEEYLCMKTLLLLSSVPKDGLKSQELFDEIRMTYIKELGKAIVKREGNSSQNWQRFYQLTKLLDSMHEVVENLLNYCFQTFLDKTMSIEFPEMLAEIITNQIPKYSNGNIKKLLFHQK
Sequence of Thyroid hormone receptor beta (Homo sapiens) (P10828 whole entry, looked up): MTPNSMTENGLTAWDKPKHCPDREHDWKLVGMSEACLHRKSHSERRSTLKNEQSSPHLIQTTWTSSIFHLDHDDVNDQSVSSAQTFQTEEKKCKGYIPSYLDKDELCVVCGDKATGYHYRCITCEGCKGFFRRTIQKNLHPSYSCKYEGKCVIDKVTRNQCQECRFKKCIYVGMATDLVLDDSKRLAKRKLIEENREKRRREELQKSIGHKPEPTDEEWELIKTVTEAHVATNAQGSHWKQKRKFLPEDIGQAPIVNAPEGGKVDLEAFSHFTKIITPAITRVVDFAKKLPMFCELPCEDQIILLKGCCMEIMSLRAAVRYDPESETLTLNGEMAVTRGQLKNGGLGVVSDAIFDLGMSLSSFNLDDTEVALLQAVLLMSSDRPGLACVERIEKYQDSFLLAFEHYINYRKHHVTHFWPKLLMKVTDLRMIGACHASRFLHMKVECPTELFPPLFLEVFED
Sequence of Vitamin D3 receptor (Homo sapiens) (P11473 whole entry, looked up): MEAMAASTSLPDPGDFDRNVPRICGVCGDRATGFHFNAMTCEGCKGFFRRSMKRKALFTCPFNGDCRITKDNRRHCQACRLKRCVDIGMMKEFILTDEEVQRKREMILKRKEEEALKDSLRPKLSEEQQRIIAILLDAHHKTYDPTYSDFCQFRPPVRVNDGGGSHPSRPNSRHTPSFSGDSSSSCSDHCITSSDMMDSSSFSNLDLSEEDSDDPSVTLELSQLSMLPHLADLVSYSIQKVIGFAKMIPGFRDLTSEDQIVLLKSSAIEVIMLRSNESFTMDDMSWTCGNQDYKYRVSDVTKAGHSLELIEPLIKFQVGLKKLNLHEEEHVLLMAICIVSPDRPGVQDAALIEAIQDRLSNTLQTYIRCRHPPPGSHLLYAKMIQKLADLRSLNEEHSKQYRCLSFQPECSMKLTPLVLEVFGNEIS
Sequence of Bile acid receptor (Homo sapiens) (Q96RI1 whole entry, looked up): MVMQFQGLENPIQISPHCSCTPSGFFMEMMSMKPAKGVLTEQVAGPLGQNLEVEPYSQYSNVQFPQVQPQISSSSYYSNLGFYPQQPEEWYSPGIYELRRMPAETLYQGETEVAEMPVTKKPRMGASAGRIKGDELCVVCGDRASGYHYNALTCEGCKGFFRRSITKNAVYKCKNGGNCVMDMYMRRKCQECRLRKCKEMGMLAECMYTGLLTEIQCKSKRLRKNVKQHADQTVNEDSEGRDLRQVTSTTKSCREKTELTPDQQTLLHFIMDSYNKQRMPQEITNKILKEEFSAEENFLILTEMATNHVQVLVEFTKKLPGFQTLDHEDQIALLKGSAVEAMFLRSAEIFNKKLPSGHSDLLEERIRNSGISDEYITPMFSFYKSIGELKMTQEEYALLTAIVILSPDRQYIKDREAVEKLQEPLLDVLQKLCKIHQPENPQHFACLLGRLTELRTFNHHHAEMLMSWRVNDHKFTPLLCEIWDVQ

Nc1nc(N)c2nc(-c3ccccc3)c(N)nc2n1
active: Potency [4] 22.4 µM
inactive: outcome [3] | Potency [1] | Potency [2] | Potency [5] | Potency [6]

CN1C(=O)CC[C@H]1c1cccnc1
inactive: Potency [1]

COc1cc(Cc2cnc(N)nc2N)cc(OC)c1OC
inactive: activation [7] -1.11% | Potency [8] | outcome [10] | outcome [11] | outcome [3] | outcome [12] | outcome [14] | Potency [4] | max response [16] 0.608% | activity change % (negative = inhibition) [17] -6.78% | Potency [1] | Potency [2] | Potency [5] | Potency [6] | Potency [18]
38%: max response [9]
1.73%: max response [13]
-17.2%: max response [15]

O=c1[nH]c(=O)n([C@H]2C[C@H](O)[C@@H](CO)O2)cc1Br
inactive: outcome [19] | outcome [10] | outcome [11] | outcome [12] | outcome [14] | Potency [4] | max response [16] 7.58% | activity change % (negative = inhibition) [17] 7.23% | Potency [1] | Potency [2] | Potency [5]
-1.7%: max response [9]
active: Potency [6] 4.05 µM | Potency [18] 7.94 µM
11.1%: max response [15]
16.6%: max response [13]

CCCNC(C)C(=O)Nc1ccccc1C (stereo unspecified)
inactive: Potency [1]

Cc1ccc(S(=O)(=O)NC(=O)NN2CCCCCC2)cc1
inactive: activation [7] -1.16% | Potency [8] | outcome [10] | outcome [11] | outcome [3] | outcome [12] | outcome [14] | Potency [4] | max response [16] -7.05% | activity change % (negative = inhibition) [17] 5.89% | Potency [1] | Potency [2] | Potency [5] | Potency [6] | Potency [18]
-3.25%: max response [13]
-4.69%: max response [15]
47.3%: max response [9]

O=C(O)CN(CCN(CC(=O)O)CC(=O)O)CCN(CC(=O)O)CC(=O)O
inactive: Potency [1] | Potency [2] | Potency [5]

CN1CCN(CC(=O)N2c3ccccc3C(=O)Nc3cccnc32)CC1
inactive: Potency [1] | Potency [2] | Potency [5] | Potency [6]

CCc1c(C)[nH]c2c1C(=O)C(CN1CCOCC1)CC2 (stereo unspecified)
inactive: Potency [1]

c1ccc2c(c1)CCCC2C1=NCCN1 (stereo unspecified)
inactive: Potency [1]

Nc1ncn([C@@H]2O[C@H](CO)[C@@H](O)[C@H]2O)c(=O)n1
-23.8%: max response [13]
-15%: max response [15]
active: Potency [8] 7.94 µM and 5.62 µM
inactive: activation [7] -7.09% and -13.7% | outcome [14] | Potency [4] | max response [16] 19.1% | Potency [2] | Potency [5] | Potency [18]

NC(=Nc1ccccc1)Nc1ccccc1
3.91%: max response [13]
0.0144% and 57.9%: max response [9]
inactive: outcome [19] | Potency [8] | outcome [10] | outcome [11] | outcome [3] | outcome [14] | Potency [4] | max response [16] -22.5% and -7.28% | activity change % (negative = inhibition) [17] -0.182% | Potency [2] | Potency [5] | Potency [6]
-5.44% and -1.29%: max response [15]

CCCN(CCC)C(=O)C(CCC(=O)O)NC(=O)c1ccccc1 (stereo unspecified)
inactive: Potency [1]

C[C@]12C=CC(=O)C=C1CC[C@H]1[C@@H]3C[C@@H](O)[C@](O)(C(=O)CO)[C@@]3(C)C[C@H](O)[C@@]12F
-1.48%: max response [15]
-12%: max response [13]
10.9%: max response [9]
inactive: Potency [8] | outcome [10] | outcome [11] | outcome [3] | outcome [12] | outcome [14] | Potency [4] | max response [16] -2.06% | activity change % (negative = inhibition) [17] -4.06% | Potency [1]
active: Potency [7] 0.112 µM

CN=C(NC#N)NCCSCc1nc[nH]c1C
10.9%: max response [13]
1.01%: max response [15]
-4.23%: max response [9]
inactive: outcome [19] | outcome [10] | outcome [11] | outcome [3] | outcome [12] | outcome [14] | Potency [4] | max response [16] 4.57% | activity change % (negative = inhibition) [17] 11.1% | Potency [2] | Potency [5]

C[C@]12CCC(=O)C=C1CC[C@@H]1[C@@H]2C(=O)C[C@@]2(C)[C@H]1CC[C@]2(O)C(=O)CO
12.6%: max response [15]
active: Potency [8] 28.2 µM
inactive: activation [7] -0.667% | outcome [10] | outcome [11] | outcome [3] | outcome [12] | outcome [14] | Potency [4] | max response [16] -20.1% | activity change % (negative = inhibition) [17] 8.91% | Potency [1]
10.6%: max response [9]
17.3%: max response [13]

CC(C)(Oc1ccc(CCNC(=O)c2ccc(Cl)cc2)cc1)C(=O)O
inactive: outcome [19] | activation [7] -5.13% | Potency [8] | outcome [3] | outcome [12] | outcome [14] | Potency [4] | max response [16] -3.89% | activity change % (negative = inhibition) [17] 12.2% | Potency [1] | Potency [2] | Potency [5] | Potency [6]
1.78%: max response [15]
19.7%: max response [13]

CC(=O)Nc1nnc(S(N)(=O)=O)s1
inactive: outcome [11] | outcome [3] | outcome [14] | max response [16] -1.61% | activity change % (negative = inhibition) [17] -8.01% | Potency [2] | Potency [5]
-6.44%: max response [15]
-3.24%: max response [13]

— PubChem BioAssay (NCATS)
